Reference: the supplement of paper PMC10849652
The full data set covers some 7,900 targets. This sample favours those with a hit. About 0.6% of all pairs of compound and target were hits.

Experiments:
Experiment in all cases: log2 fold change, soluble protein after heating vs DMSO (PISA); higher = thermal stabilisation; K562 cells, 10 uM, 30 min; active = over 0.2 and 3.5 SD of the protein, either way, in both replicates (recomputed)
[1] = compound: CC[C@@H]1C(=O)N(C)c2cnc(Nc3ccc(C(=O)NC4CCN(C)CC4)cc3OC)nc2N1C1CCCC1
Outline: (§1)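 K562 cells at 2×10^6 cells/mL were exposed to 10 μM compound for 30 min, then aliquots were heated for 3 min across 48°C-58°C, pooled, and extracted in PBS containing 0.5% NP-40 at 4°C. The supernatant after 21,000xg for 90 min was taken as soluble protein and measured by TMTpro 16plex LC-MS/MS with channel sums equalised. Thermal stability is reported relative to control samples, with values from duplicates. Fold changes are given on a log2 scale.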

volasertib = compound: CC[C@@H]1C(=O)N(C)c2cnc(Nc3ccc(C(=O)N[C@H]4CC[C@H](N5CCN(CC6CC6)CC5)CC4)cc3OC)nc2N1C(C)C [volasertib]
Outline: as §1

[2] = compound: CC[C@H](C)N1C=C(C2=C(C=C(C=C21)C3=CN=C(C=C3)N4CCNCC4)C(=O)NCC5=C(C=C(NC5=O)C)C)C
Outline: as §1

epoxomicin = compound: CC[C@H](C)[C@@H](C(=O)N[C@@H]([C@@H](C)O)C(=O)N[C@@H](CC(C)C)C(=O)[C@]1(CO1)C)NC(=O)[C@H]([C@@H](C)CC)N(C)C(=O)C [epoxomicin]
Outline: as §1

[3] = compound: CCn1c(C(=O)N(C2CC2)C2CC2)cc2c3c(ncn3C)c(Nc3cc(C)n(C)n3)nc21
Outline: as §1

[4] = compound: CCn1cc(-c2ccnc3[nH]c(-c4cccc(CN(C)C)c4)cc23)c(-c2ccc(NC(=O)N(C)C)cc2)n1
Outline: as §1

[5] = compound: CN(C)CC(=O)Nc1ccc2[nH]c(=O)c3ccccc3c2c1
Outline: as §1

rosiglitazone = compound: CN(CCOC1=CC=C(C=C1)C[C@H]2C(=O)NC(=O)S2)C3=CC=CC=N3 (racemic) [rosiglitazone]
Outline: as §1

[6] = compound: CN1C2=C(C3=C1C(=O)N(N=C3)CC4=CC(=CC=C4)N)SC(=C2)S(=O)C
Outline: as §1

[7] = compound: CN1CCC(CNc2ccc3ncc(-c4cccc(OC(F)(F)F)c4)n3n2)CC1
Outline: as §1

saracatinib = compound: CN1CCN(CCOc2cc(OC3CCOCC3)c3c(Nc4c(Cl)ccc5c4OCO5)ncnc3c2)CC1 [saracatinib]
Outline: as §1

sotrastaurin = compound: CN1CCN(c2nc(C3=C(c4c[nH]c5ccccc45)C(=O)NC3=O)c3ccccc3n2)CC1 [sotrastaurin]
Outline: as §1

alvocidib = compound: CN1CC[C@H](c2c(O)cc(O)c3c(=O)cc(-c4ccccc4Cl)oc23)[C@H](O)C1 [alvocidib]
Outline: as §1

Tubastatin A = compound: CN1CCc2c(c3ccccc3n2Cc2ccc(C(=O)NO)cc2)C1 [Tubastatin A]
Outline: as §1

[8] = compound: CNC(=O)C1=CC=CC=C1NC2=NC(=NC=C2Cl)NC3=C(C=C(C=C3)N4CCOCC4)OC
Outline: as §1

defactinib = compound: CNC(=O)c1ccc(Nc2ncc(C(F)(F)F)c(NCc3nccnc3N(C)S(C)(=O)=O)n2)cc1 [defactinib]
Outline: as §1

rucaparib = compound: CNCc1ccc(-c2[nH]c3cc(F)cc4c3c2CCNC4=O)cc1 [rucaparib]
Outline: as §1

[9] = compound: CNc1nc(-c2ccc3c(N)n[nH]c3c2)cc(N2C[C@@H](C(=O)NC3CCCCC3)CC[C@H]2C)n1
Outline: as §1

encorafenib = compound: COC(=O)N[C@@H](C)CNc1nccc(-c2cn(C(C)C)nc2-c2cc(Cl)cc(NS(C)(=O)=O)c2F)n1 [encorafenib]
Outline: as §1

[10] = compound: COC(=O)[C@H](CCSC)NC(=O)C1=C(C=C(C=C1)NC[C@H](CS)N)C2=CC=CC=C2
Outline: as §1

Measured: log2 fold change

ITPRIP (UniProt Q8IWB1)
UniProt Q8IWB1, sequence (Q8IWB1 whole entry, looked up): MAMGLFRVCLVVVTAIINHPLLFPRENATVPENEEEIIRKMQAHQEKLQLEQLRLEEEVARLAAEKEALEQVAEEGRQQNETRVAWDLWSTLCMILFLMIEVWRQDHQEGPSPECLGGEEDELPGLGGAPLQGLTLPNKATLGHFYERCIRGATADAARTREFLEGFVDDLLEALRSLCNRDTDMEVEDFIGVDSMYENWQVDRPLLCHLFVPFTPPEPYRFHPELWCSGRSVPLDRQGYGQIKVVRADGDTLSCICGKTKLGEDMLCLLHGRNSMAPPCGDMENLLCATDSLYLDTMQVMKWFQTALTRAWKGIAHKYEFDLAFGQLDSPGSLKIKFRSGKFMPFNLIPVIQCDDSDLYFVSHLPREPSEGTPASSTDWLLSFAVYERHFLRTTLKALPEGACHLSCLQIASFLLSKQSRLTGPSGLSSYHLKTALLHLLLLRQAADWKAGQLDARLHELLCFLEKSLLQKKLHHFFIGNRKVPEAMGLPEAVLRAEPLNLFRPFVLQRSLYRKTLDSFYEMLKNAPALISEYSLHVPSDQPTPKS
inactive: [1] -0.037 | volasertib -0.148 | [2] -0.012 | epoxomicin -0.019 | [3] -0.016 | [4] 0.031 | [5] 0 | rosiglitazone 0.044 | [6] -0.111 | [7] -0.017 | saracatinib -0.028 | sotrastaurin 0.016 | alvocidib -0.116 | Tubastatin A 0.034 | [8] 0.011 | defactinib -0.037 | rucaparib 0.034 | [9] -0.084 | encorafenib -0.009 | [10] 0.013

MEPCE (UniProt Q7L2J0)
UniProt Q7L2J0, sequence (Q7L2J0 whole entry, looked up): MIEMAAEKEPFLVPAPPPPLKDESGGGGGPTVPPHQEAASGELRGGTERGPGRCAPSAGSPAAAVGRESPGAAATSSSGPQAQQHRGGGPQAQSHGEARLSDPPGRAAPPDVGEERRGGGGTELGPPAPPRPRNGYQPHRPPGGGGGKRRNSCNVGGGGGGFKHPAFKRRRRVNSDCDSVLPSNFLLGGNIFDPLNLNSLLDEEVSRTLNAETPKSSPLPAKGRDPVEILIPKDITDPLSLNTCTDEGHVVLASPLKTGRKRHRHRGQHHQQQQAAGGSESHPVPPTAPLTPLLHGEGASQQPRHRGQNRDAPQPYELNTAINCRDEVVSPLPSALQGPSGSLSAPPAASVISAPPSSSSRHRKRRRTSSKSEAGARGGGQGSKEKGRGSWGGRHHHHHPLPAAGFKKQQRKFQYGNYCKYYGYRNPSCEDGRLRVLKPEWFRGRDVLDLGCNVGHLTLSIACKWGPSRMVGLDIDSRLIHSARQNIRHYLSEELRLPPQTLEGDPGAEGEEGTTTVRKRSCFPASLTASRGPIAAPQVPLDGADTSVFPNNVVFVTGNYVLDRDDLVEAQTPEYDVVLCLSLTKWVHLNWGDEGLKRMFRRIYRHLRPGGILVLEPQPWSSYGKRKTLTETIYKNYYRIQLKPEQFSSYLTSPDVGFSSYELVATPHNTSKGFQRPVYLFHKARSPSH
inactive: [1] -0.07 | volasertib -0.209 | [2] 0.052 | epoxomicin -0.053 | [3] 0.009 | [4] -0.013 | [5] 0.061 | rosiglitazone -0.019 | [6] 0.007 | [7] -0.051 | saracatinib -0.019 | sotrastaurin -0.022 | alvocidib -0.112 | Tubastatin A -0.104 | [8] -0.052 | defactinib -0.192 | rucaparib -0.056 | [9] 0.049 | encorafenib 0.067 | [10] -0.077

IPO11 isoform 2 (UniProt Q9UI26)
UniProt Q9UI26, sequence (Q9UI26 whole entry, looked up): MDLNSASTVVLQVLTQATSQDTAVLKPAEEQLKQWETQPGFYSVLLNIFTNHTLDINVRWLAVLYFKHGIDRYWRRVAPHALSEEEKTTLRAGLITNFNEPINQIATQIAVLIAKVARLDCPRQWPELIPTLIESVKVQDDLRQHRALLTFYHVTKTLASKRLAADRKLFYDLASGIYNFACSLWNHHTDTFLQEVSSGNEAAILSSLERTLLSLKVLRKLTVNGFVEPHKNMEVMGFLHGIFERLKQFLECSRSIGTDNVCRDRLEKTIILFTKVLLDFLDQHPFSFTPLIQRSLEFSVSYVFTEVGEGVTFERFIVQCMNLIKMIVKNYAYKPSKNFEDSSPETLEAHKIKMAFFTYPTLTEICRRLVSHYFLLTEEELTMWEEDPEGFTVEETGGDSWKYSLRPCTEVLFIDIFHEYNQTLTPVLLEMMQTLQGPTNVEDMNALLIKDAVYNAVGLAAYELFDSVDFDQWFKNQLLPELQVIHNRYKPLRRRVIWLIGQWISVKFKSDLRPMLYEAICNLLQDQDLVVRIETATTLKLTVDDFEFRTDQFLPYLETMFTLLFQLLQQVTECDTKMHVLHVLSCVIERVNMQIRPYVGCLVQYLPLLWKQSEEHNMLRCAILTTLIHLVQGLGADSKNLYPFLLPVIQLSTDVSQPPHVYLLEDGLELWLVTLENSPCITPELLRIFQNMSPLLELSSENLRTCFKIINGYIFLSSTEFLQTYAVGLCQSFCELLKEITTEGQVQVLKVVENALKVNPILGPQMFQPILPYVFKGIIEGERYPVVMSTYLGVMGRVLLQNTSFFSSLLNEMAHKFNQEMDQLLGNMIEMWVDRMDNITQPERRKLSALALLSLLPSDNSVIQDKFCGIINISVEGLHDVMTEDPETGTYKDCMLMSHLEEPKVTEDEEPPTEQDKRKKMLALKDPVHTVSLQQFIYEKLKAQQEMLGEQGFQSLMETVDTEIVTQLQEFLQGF
inactive: [1] -0.104 | [2] -0.004 | epoxomicin 0.066 | [3] -0.01 | [4] -0.068 | [5] 0.028 | rosiglitazone -0.002 | [6] -0.082 | [7] -0.016 | saracatinib 0.048 | sotrastaurin -0.02 | alvocidib -0.006 | Tubastatin A -0.043 | [8] 0.01 | defactinib -0.013 | rucaparib -0.053 | [9] -0.03 | encorafenib -0.004 | [10] 0.012
active: volasertib -0.3

LDAH isoform 2 (UniProt Q9H6V9)
UniProt Q9H6V9, sequence (Q9H6V9 whole entry, looked up): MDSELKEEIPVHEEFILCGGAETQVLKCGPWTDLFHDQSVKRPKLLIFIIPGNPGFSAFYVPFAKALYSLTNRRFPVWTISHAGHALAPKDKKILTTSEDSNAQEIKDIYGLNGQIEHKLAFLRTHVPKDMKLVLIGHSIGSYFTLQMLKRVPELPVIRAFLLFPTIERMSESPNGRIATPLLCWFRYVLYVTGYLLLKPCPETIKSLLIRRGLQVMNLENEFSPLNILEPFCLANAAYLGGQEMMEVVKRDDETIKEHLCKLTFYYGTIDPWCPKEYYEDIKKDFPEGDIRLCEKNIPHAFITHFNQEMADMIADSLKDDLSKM
inactive: [1] -0.062 | [2] 0.007 | epoxomicin -0.052 | [3] -0.011 | [4] -0.148 | [5] 0.049 | rosiglitazone -0.031 | [6] -0.137 | saracatinib 0.092 | sotrastaurin 0.035 | alvocidib -0.139 | Tubastatin A -0.03 | [8] -0.001 | defactinib -0.09 | rucaparib -0.004 | [9] -0.043 | encorafenib 0.04 | [10] -0.063
active: volasertib -0.374 | [7] -0.688

MDC1 (UniProt Q14676)
UniProt Q14676, sequence (Q14676 whole entry, looked up): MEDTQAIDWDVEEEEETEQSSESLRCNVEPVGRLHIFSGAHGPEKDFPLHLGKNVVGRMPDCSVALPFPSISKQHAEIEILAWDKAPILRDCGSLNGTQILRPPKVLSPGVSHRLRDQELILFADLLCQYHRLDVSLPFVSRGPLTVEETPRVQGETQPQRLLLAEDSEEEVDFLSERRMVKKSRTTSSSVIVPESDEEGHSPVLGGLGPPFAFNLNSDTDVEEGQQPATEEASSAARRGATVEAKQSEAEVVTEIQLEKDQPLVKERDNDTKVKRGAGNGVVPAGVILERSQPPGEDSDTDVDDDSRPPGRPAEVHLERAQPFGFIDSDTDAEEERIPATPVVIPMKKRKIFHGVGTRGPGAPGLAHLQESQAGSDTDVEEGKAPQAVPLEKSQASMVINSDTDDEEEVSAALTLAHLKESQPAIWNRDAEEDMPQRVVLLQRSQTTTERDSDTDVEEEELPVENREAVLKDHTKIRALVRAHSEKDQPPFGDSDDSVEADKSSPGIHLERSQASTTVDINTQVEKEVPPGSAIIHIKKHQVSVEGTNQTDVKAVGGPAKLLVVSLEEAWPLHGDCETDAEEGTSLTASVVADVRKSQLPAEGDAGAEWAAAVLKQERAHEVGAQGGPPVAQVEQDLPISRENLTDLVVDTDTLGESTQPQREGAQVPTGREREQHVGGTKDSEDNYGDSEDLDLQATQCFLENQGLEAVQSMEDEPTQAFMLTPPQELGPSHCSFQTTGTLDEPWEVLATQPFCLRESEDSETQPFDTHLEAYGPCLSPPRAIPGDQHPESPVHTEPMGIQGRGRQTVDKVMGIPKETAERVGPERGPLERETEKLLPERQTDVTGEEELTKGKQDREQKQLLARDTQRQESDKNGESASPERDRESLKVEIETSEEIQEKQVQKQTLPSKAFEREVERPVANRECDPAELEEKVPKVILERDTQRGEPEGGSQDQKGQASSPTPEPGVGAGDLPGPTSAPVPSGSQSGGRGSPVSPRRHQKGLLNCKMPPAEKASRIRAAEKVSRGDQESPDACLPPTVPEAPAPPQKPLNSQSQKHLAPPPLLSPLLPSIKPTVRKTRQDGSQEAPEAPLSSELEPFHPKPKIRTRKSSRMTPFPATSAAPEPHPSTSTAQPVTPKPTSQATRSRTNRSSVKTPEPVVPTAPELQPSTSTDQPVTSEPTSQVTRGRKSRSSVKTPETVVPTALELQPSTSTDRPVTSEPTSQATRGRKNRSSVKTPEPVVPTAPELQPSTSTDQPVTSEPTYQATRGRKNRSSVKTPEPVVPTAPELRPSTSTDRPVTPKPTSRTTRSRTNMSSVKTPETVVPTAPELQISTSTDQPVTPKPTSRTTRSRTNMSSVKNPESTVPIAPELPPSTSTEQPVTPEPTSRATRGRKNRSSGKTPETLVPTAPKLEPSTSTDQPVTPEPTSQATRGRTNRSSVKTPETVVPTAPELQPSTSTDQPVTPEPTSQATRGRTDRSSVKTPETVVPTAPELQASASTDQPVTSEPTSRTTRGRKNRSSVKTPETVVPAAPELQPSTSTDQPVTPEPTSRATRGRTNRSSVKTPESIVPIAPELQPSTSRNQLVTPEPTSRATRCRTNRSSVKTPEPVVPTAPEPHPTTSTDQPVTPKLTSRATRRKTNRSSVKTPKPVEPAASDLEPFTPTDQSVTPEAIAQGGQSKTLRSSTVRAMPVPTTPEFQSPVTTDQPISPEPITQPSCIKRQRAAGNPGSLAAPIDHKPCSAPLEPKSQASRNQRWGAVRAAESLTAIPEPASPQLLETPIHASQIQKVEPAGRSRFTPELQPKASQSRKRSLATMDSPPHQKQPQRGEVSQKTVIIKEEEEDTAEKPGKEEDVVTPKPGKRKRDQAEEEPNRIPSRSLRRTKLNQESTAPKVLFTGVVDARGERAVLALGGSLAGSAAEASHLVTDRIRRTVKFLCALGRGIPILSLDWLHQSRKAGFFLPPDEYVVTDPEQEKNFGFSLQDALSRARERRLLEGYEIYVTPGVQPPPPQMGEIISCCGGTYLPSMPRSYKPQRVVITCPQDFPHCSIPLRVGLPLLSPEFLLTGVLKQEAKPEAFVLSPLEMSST
active: [6] 0.527
inactive: [1] 0 | volasertib -0.074 | [2] -0.028 | epoxomicin 0.039 | [3] -0.03 | [4] 0.384 | [5] 0.015 | rosiglitazone 0.019 | [7] 0.069 | saracatinib -0.194 | sotrastaurin -0.003 | alvocidib 0.027 | Tubastatin A 0.011 | [8] -0.162 | defactinib -0.012 | rucaparib 0.082 | [9] 0.119 | encorafenib 0.075 | [10] -0.067

L2HGDH (UniProt Q9H9P8)
UniProt Q9H9P8, sequence (Q9H9P8 whole entry, looked up): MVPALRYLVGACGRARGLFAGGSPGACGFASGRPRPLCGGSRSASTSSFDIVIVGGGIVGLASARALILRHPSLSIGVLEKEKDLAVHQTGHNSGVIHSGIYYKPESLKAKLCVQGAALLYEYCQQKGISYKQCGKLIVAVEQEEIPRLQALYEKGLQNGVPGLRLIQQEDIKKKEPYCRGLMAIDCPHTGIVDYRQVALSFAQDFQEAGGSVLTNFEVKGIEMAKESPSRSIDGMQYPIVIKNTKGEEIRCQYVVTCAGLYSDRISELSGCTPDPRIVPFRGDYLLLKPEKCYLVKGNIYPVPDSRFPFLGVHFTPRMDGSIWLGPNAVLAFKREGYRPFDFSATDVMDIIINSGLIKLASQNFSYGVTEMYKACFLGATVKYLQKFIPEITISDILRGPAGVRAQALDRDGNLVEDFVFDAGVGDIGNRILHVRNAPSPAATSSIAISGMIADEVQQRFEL
inactive: [1] -0.088 | volasertib -0.014 | [2] 0.006 | epoxomicin -0.02 | [3] -0.023 | [4] -0.067 | [5] -0.027 | rosiglitazone 0.031 | [6] -0.11 | saracatinib -0.009 | sotrastaurin 0.091 | alvocidib -0.039 | Tubastatin A -0.002 | [8] -0.017 | defactinib -0.011 | rucaparib -0.005 | [9] 0.012 | encorafenib -0.022 | [10] 0.049
active: [7] -0.325

KRAS isoform 2 (UniProt P01116)
inactive: [1] 0.08 | volasertib 0.026 | [2] -0.047 | epoxomicin 0.027 | [3] -0.007 | [4] -0.073 | [5] 0 | rosiglitazone 0.038 | [6] 0.062 | [7] 0.141 | saracatinib 0.039 | sotrastaurin 0.045 | alvocidib -0.062 | Tubastatin A -0.036 | [8] 0.027 | defactinib 0.013 | rucaparib -0.028 | [9] 0.011 | encorafenib 0.043 | [10] 0.02

LBR (UniProt Q14739)
active: volasertib 0.552
inactive: [1] -0.036 | [2] 0.051 | epoxomicin 0.022 | [3] -0.012 | [4] -0.071 | [5] 0.056 | rosiglitazone 0.086 | [6] -0.026 | [7] 0.099 | saracatinib 0.008 | sotrastaurin 0.036 | alvocidib -0.032 | Tubastatin A -0.008 | [8] -0.02 | defactinib -0.022 | rucaparib 0.164 | [9] 0.116 | encorafenib 0.058 | [10] -0.089
